{"source": "PubChem BioAssay (EPA / NIEHS)", "note": "The source made the active and inactive calls. Rule for the calls: active = hit-call score of the fitted dose curve at least 0.9, where 1 is the maximum; inactive = score below 0.9.", "data": [{"target": "Hepatocyte nuclear factor 3-beta (Homo sapiens) (UniProt Q9Y261)", "sequence (Q9Y261 whole entry, looked up)": "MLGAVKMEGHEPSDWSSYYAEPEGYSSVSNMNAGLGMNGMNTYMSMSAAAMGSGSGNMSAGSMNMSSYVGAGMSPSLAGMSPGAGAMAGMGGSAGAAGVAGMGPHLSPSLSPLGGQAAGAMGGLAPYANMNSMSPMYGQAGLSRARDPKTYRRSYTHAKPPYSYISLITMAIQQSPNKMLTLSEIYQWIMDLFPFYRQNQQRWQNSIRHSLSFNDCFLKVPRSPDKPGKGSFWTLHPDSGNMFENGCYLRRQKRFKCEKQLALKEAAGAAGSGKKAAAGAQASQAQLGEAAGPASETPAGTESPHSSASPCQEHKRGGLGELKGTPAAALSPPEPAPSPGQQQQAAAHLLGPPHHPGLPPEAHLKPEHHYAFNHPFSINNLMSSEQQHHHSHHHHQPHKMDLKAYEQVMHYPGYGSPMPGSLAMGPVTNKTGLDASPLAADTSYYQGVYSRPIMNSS", "test": "ATG_FoxA2_CIS: Attagene CIS-FACTORIAL HepG2 Assay for human Forkhead box A2 (FOXA2) (AID 2282942)", "conditions": "HepG2 cis-reporter transcription factor activity, 24 h; actives raise or lower the signal", "description": "ATG_CIS is a cell-based, multiplexed-readout assay that uses HepG2, a human liver cell line, with measurements taken at 24 hours after chemical dosing in a 24-well plate.ATG_FoxA2_CIS is one of 52 assay component(s) measured or calculated from the ATG_CIS assay. It is designed to make measurements of mRNA induction, a form of inducible reporter, as detected with fluorescence intensity signals by Reverse transcription polymerase chain reaction (RT-PCR) and Capillary electrophoresis technology.Data from the assay component ATG_FoxA2_CIS was analyzed into 1 assay endpoint. This assay endpoint, ATG_FoxA2_CIS, was analyzed with bidirectional fitting relative to DMSO as the negative control and baseline of activity. Using a type of inducible reporter, measures of mRNA for gain or loss-of-signal activity can be used to understand the reporter gene at the transcription factor-level as they relate to the gene FOXA2. Furthermore, this assay endpoint can be referred to as a primary readout, because this assay has produced multiple assay endpoints where this one serves a reporter gene function. To generalize the intended target to other relatable targets, this assay endpoint is annotated to the dna binding intended target family, where the subfamily is forkhead box protein.\nHuman liver HepG2 cells are transiently transfected with multiple reporter transcription units (MRTUs) in 6-well plates using FuGene 6 reagent (Roche; 3 ml FuGene/1 mg DNA). The MRTU constructs are regulated by a cis-regulating element (promoter). […] A major difference between the CIS and TRANS system is that in CIS activities of endogenous TFs are measured, whereas the TRANS assay evaluates changes in activities of exogenous, chimeric NR-Gal4 proteins. […] At the end of 24 hour incubation, total RNA was isolated using TriZol reagent (Invitrogen). The isolated RNA is then reverse-transcribed using oligo(dT) primer and Mo-MLV reverse transcriptase (Invitrogen) with DNAse I (Ambion) treatment for 30 min. The one-tenth of the produced cDNA was amplified by PCR using Taq DNA polymerase (Invitrogen) and two reporter sequence-specific primers. The PCR products were fluorescently labeled by primer extension with 6-arboxyfluorescein (6-FAM) 5'-labeled reporter sequence-specific primer (2 min at 95 C, 20 s at 68 C and 10 min at 72 C) and these products were digested with 5U of HpaI (New England Biolabs) for 2h at 37 C. The fragments were purified using Qiaquick PCR columns (Qiagen), analyzed on an ABI 3130xL genetic analyzer (Applied Biosystems) with peak positions identified by using a set of X-rhodamine (ROX)-labeled MapMarker1000 molecular weight standards (BioVentures). The raw capillary electrophoresis data was processed using Attagraph software (Attagene).", "values": [{"smiles": "CCCCOCCOC(=O)c1ccccc1C(=O)OCCOCCCC", "outcome": "inactive"}, {"smiles": "O=C(O)c1ccccc1O", "outcome": "inactive"}, {"smiles": "CC1=C(C=O)C(C)(C)CCC1", "outcome": "inactive"}, {"smiles": "CC12CCC(C1)C(C)(C)C2O", "note": "(stereo not given)", "outcome": "inactive"}, {"smiles": "CCOC(=O)CC1(C)OCC(C)O1", "note": "(stereo not given)", "outcome": "inactive"}, {"smiles": "OCCCO", "outcome": "inactive"}, {"smiles": "Nc1ccc(O)c(N)c1", "outcome": "inactive"}, {"smiles": "CC(C)CCOC(=O)CC(C)C", "outcome": "inactive"}, {"smiles": "CC(C)COC(=O)c1ccccc1O", "outcome": "inactive"}, {"smiles": "CCCCCCCCOC(=O)c1ccc(O)cc1", "outcome": "inactive"}, {"smiles": "CCCCOC(=O)C(C)OC(=O)CCC", "note": "(stereo not given)", "outcome": "inactive"}, {"smiles": "O=S1(=O)CC(Cl)(Cl)C(Cl)(Cl)C1", "outcome": "inactive"}, {"smiles": "c1ccc(Sc2ccccc2)cc1", "outcome": "inactive"}, {"smiles": "CC(C)(C)C1CCC(O)CC1", "note": "(stereo not given)", "outcome": "inactive"}, {"smiles": "CCCCCCCCCCCCCC(=O)OCC", "outcome": "inactive"}, {"smiles": "CCCCCCCCCCCCCCCCCC(=O)OCCCCCCCCCCCCCC(C)C", "outcome": "inactive"}, {"smiles": "CC(C)=CC(=O)O", "outcome": "inactive"}, {"smiles": "C=CC(C)(CCC=C(C)C)OC(=O)CC", "note": "(stereo not given)", "outcome": "inactive"}, {"smiles": "CCCCCCCCCOS(=O)(=O)O", "outcome": "inactive"}, {"smiles": "CCCCOCC(C)OCC(C)O", "note": "(stereo not given)", "outcome": "inactive"}, {"smiles": "CCc1cccc(O)c1", "outcome": "inactive"}, {"smiles": "O=C(c1ccc(OCCN2CCCCC2)cc1)c1c(-c2ccc(O)cc2)sc2cc(O)ccc12", "outcome": "inactive"}, {"smiles": "CCCCCCCCCO", "outcome": "inactive"}, {"smiles": "c1ccc(Cc2ccccc2)cc1", "outcome": "inactive"}, {"smiles": "CCCCCCCCCCOC(=O)c1ccccc1C(=O)OCCCCCCCC", "outcome": "inactive"}, {"smiles": "O=C(O)C1=NN(c2ccc(S(=O)(=O)O)cc2)C(=O)C1", "outcome": "inactive"}, {"smiles": "CC(C)(C)c1cc(CCC(=O)OCCSCCOC(=O)CCc2cc(C(C)(C)C)c(O)c(C(C)(C)C)c2)cc(C(C)(C)C)c1O", "outcome": "inactive"}, {"smiles": "C[N+](C)(C)CCO", "outcome": "inactive"}, {"smiles": "CC(C)Cc1ccccc1", "outcome": "inactive"}, {"smiles": "CCC(=O)OC(C)(C)C1CC=C(C)CC1", "note": "(stereo not given)", "outcome": "inactive"}, {"smiles": "CC1=CC(O)CC(C)(C)C1", "note": "(stereo not given)", "outcome": "inactive"}, {"smiles": "CC1=CC[C@@H](C(C)(C)O)CC1", "outcome": "inactive"}, {"smiles": "CC(C)(O)C(=O)c1ccc(OCCO)cc1", "outcome": "inactive"}, {"smiles": "CCCCCCCCSCc1cc(C)c(O)c(CSCCCCCCCC)c1", "outcome": "inactive"}, {"smiles": "C/C=C(\\C)C(=O)OC/C=C(\\C)CCC=C(C)C", "outcome": "inactive"}, {"smiles": "C=CC(C)CCCC(C)(C)O", "note": "(stereo not given)", "outcome": "inactive"}, {"smiles": "CCCCCCCCCCCCS", "outcome": "inactive"}, {"smiles": "CC1(C)CC(N)CC(C)(CN)C1", "note": "(stereo not given)", "outcome": "inactive"}, {"smiles": "CCC(CC)CO", "outcome": "inactive"}, {"smiles": "CC(=O)CCC=C(C)CCC=C(C)C", "outcome": "inactive"}]}]}
